Test results as given in ChEMBL document CHEMBL3988442, “University of Dundee, Small-Polar-MMV Screening Library” (2021).
For some of these results: Measured potencies and affinities stand elsewhere.

Columns and labels:
Set-up in all cases: scale not given: direction of the effect not stated beside the values
[1] = target: Protein translocase subunit SecA (Escherichia coli (strain K12)) (UniProt P10408); assay: Assay to Identify E. coli SecA ATPase Inhibitors; assay type: functional; conditions: 30 µM
[2] = target: T1, Ubiquitin-activating enzyme e1, putative (Leishmania donovani (strain BPK282A1)) (UniProt E9BSI1); assay: Leishmania donovani Ubiquitin Activating Enzyme (LdE1); assay type: functional; conditions: 30 µM
T1 sequence (whole entry): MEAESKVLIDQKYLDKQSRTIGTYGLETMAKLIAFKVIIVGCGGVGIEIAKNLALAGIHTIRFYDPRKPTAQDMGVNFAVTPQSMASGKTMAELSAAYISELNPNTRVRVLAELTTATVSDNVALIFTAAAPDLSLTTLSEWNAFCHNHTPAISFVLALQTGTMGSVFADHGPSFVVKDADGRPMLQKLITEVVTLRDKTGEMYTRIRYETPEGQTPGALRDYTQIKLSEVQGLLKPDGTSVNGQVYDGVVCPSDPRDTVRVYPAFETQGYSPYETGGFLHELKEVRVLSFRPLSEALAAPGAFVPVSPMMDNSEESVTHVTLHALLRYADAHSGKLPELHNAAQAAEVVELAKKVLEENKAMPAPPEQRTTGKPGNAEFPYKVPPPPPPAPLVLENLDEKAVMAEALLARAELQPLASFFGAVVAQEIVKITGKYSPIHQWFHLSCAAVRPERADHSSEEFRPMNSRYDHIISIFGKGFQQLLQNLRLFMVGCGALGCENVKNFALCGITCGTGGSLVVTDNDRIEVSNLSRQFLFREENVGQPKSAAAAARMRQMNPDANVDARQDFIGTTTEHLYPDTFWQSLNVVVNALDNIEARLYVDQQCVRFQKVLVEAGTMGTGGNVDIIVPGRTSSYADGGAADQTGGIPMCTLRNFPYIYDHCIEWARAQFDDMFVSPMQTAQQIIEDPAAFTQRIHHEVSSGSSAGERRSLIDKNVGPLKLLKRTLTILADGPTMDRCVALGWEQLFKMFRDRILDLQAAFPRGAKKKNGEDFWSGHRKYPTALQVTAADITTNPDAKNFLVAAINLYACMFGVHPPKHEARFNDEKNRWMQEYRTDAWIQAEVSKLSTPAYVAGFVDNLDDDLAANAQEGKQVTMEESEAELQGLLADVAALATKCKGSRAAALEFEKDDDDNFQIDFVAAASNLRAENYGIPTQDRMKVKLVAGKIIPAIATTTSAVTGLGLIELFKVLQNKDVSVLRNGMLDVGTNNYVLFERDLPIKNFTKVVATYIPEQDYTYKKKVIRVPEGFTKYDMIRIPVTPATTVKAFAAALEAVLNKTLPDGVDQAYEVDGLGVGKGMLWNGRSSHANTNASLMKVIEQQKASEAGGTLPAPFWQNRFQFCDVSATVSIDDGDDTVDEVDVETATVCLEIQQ

[3] = target: AMP-activated protein kinase, AMPK (Homo sapiens) (UniProt P54646+O43741+P54619+Q9UGJ0+Q9Y478+Q13131+Q9UGI9); assay: AMP-dependent Kinase enzyme assay. An in vitro enzyme assay that detects ADP turnover that is directly proportional to AMPK activity. This uses naive AMPK that is activated during the assay with MK-8722; assay type: functional; conditions: 30 µM
[4] = target: Sialic acid-binding Ig-like lectin 9 (Homo sapiens) (UniProt Q9Y336); assay: Hs-Siglec9 ALPHAscreen SOP 20170721; conditions: 10 µM
Trypanosoma cruzi = assay: Trypanosoma cruzi phosphomannomutase and mannose-1-phosphate guanylyltransferase assay; assay type: functional; conditions: 10 µM
[5] = target: T2, Arginase-2, mitochondrial (Homo sapiens) (UniProt P78540); assay: in vitro enzyme assay to detect the production of urea directly proportional to the activity of Arginase II; assay type: functional; conditions: 33.3 µM; also: in the data most compounds retested in dose-response had high values
T2 sequence (whole entry): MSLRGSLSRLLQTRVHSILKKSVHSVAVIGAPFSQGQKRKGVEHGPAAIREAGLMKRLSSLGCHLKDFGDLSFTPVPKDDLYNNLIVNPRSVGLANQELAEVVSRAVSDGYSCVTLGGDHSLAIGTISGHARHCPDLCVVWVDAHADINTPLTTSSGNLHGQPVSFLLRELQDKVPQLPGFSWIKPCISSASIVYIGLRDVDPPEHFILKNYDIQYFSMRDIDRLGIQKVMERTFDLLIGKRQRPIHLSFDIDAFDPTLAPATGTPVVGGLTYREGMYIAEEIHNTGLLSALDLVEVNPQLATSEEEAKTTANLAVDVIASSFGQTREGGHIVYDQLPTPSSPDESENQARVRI

[6] = target: T3, Proteasome subunit beta (Trypanosoma cruzi) (UniProt O96673); assay: Trypanosoma cruzi proteasome chymotrypsin-like activity (TcProtChymo) assay.; also: in the data most compounds retested in dose-response had high values; assay type: functional; conditions: 9.37 µM
T3 sequence (whole entry): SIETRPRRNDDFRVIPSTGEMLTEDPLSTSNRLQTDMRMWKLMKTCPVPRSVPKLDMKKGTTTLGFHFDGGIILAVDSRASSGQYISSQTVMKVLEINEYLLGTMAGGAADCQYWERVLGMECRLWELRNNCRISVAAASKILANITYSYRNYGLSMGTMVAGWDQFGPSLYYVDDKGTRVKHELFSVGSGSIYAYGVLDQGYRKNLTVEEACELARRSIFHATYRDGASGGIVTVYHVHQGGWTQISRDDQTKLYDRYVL

Homo sapiens = species on record: Homo sapiens; assay: To identify inhibition of the IFN signalling (Jak-Stat) pathway via expression of an eGFP reporter gene under the control of an IFN-stimulated response element (ISRE) containing MxA promoter.; assay type: functional; conditions: 30 µM
[7] = target: T4, Tyrosyl-tRNA synthetase, putative (Trypanosoma cruzi (strain CL Brener)) (UniProt Q4DSP6); assay: Trypanosoma cruzi tyrosyl tRNA synthetase (TcYRS) _High Tyrosine SOP; assay type: functional; conditions: 30 µM; also: in the data most compounds retested in dose-response had high values
T4 sequence (whole entry): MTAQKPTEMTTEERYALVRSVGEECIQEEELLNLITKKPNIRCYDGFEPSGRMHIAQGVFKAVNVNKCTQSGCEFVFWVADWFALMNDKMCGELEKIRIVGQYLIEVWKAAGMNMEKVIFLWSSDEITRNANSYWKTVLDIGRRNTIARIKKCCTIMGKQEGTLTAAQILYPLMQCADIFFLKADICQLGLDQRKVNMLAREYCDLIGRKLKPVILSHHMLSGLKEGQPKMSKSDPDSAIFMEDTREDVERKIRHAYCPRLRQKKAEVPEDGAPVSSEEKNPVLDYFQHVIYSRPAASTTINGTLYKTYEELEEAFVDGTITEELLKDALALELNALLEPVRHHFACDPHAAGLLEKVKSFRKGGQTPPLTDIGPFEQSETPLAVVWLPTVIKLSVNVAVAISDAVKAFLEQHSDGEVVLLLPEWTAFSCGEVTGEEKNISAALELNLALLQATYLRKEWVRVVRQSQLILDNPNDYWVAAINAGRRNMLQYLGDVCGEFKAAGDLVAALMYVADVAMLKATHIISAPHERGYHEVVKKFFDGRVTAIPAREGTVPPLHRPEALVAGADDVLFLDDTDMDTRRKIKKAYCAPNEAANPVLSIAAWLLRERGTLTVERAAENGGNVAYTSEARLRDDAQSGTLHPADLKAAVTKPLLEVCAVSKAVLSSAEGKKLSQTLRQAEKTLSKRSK

[8] = target: T4, Tyrosyl-tRNA synthetase, putative (Trypanosoma cruzi (strain CL Brener)); assay: Trypanosoma cruzi tyrosyl tRNA synthetase (TcYRS) SOP; assay type: functional; conditions: 30 µM
[9] = target: Chromo domain-containing protein 1 (Saccharomyces cerevisiae (strain ATCC 204508 / S288c) (Baker's yeast)) (UniProt P32657); assay: ScCHD-1 Enzyme Inhibition Assay; assay type: functional; conditions: 30 µM; also: in the data most compounds retested in dose-response had high values
Chromo domain-containing protein 1 (Saccharomyces cerevisiae (strain ATCC 204508 / S288c) (Baker's yeast)), sequence (P32657 whole entry, the tested form may be a part): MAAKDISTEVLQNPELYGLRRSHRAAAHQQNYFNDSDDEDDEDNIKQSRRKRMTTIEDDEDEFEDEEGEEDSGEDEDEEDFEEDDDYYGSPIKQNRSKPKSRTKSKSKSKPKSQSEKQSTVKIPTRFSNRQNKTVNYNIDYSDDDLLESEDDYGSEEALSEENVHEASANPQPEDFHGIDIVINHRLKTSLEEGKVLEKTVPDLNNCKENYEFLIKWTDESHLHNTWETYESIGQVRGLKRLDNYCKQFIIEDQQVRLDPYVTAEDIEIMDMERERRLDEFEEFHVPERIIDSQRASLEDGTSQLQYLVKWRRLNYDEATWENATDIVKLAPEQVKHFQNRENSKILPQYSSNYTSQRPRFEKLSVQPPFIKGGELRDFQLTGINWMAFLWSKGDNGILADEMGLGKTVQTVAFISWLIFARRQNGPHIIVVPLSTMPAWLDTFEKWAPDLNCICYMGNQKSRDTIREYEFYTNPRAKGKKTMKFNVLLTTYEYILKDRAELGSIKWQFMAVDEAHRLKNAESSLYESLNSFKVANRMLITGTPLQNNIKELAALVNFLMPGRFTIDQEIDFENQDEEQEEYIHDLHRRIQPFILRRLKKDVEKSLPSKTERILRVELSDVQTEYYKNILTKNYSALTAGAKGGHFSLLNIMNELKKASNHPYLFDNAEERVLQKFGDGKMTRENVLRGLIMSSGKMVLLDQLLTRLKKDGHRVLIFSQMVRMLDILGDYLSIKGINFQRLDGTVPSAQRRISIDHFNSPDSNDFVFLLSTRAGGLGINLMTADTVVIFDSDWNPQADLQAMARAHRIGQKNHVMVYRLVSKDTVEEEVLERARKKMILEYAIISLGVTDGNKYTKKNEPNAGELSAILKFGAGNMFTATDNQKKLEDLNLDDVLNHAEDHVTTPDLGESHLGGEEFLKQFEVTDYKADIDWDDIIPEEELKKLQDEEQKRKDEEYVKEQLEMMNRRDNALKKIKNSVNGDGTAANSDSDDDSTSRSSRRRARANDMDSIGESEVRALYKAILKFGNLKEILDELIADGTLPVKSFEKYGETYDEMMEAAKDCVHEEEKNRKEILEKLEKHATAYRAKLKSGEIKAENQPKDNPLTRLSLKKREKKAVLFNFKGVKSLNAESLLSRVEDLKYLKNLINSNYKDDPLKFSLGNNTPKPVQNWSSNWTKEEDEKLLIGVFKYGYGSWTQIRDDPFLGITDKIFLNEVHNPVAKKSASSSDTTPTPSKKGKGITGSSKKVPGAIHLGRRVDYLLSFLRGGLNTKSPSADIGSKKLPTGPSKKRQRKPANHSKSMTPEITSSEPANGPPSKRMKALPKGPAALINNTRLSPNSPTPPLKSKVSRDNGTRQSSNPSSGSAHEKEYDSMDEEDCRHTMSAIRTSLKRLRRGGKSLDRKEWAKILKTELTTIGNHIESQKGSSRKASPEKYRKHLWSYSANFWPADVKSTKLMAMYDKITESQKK

Sialic acid-binding Ig-like lectin 9 (Homo sapiens), sequence (Q9Y336 whole entry): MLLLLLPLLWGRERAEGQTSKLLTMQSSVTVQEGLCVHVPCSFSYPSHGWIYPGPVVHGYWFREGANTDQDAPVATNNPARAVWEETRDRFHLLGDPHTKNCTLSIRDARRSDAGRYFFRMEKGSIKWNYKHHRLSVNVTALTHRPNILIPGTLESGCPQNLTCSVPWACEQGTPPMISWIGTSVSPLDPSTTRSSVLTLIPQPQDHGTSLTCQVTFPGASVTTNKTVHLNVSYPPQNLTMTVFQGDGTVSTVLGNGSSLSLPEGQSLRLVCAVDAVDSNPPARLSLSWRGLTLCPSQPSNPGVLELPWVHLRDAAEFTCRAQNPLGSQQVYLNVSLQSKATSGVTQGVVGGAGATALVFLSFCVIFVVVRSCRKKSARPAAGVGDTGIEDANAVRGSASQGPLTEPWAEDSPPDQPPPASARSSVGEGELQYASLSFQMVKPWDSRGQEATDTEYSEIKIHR
Protein translocase subunit SecA (Escherichia coli (strain K12)), sequence (P10408 whole entry): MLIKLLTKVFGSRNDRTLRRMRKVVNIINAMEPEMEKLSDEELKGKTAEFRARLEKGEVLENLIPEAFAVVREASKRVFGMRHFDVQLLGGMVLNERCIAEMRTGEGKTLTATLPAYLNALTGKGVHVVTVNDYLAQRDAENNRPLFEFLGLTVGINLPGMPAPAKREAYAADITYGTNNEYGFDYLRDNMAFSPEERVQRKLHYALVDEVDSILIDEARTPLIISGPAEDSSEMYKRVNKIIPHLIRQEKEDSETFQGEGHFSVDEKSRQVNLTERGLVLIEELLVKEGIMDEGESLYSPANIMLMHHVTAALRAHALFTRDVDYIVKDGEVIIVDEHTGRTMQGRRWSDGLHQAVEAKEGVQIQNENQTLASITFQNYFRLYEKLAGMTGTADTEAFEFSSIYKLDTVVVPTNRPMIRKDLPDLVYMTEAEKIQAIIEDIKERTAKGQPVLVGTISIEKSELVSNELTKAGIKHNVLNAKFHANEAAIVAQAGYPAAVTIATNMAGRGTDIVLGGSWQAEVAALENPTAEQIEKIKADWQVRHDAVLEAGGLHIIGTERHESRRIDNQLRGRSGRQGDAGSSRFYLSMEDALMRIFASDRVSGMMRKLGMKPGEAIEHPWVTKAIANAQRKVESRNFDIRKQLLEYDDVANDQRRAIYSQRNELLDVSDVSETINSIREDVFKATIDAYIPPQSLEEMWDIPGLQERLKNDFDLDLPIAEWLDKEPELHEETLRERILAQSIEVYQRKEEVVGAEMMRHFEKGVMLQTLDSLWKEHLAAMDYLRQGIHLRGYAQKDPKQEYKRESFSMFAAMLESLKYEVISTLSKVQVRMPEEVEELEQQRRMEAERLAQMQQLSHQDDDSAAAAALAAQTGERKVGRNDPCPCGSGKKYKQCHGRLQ

SMILES | Percent Effect [1] [%] | Percent Effect [2] [%] | Percent Effect [3] [%] | Percent Effect [4] [%] | Percent Effect (Trypanosoma cruzi) [%] | Percent Effect [5] [%] | Percent Effect [6] [%] | Percent Effect (Homo sapiens) [%] | Percent Effect [7] [%] | Percent Effect [8] [%] | Percent Effect [9] [%]
CCN1CCn2c(C)cnc2C12CCN(C(=O)c1ccc(Cl)cc1)CC2 | -4.5 | 10.7 | 9.36 | -7.09 | -6.95 | -59 | 11.1 | 4.01 | 2.08 | 10 | -6.26
Cn1cc(C2CCCN2C(=O)CCCOc2ccc(F)cc2F)cn1 (stereo not given) | -6.14 | 10.1 | 1.86 | 9.73 | -0.283 | 1.9 | -3.36 | -0.895 | 4.43 | 3.8 | -1.53
CN(C)C(=O)COC1COC2(CCN(S(C)(=O)=O)CC2)C1 (stereo not given) | 0.201 | 13.5 | 1.81 | -7.02 | -1.47 | 9.87 | 18.1 | -9.56 | 4.32 | 12.8 | -1.01
Cc1csc(C2CCCN(C(=O)c3cc(Cl)c[nH]3)C2)n1 (stereo not given) | -4.24 | 5.41 | -0.992 | 9.99 | -5 | -2 | 3.96 | 19 | 14.3 | 13.6 | -2.75
CN(C)c1ccc(CCNC(=O)NCc2ccc(N(C)C)nc2)cc1 | -3.23 | 13.5 | 0.0846 | 11.2 | 1.98 | -5.21 | -4.14 | 5.54 | 7.39 | 18.5 | -9.13
O=C1N(c2ccccc2)Cc2nc(=O)[nH]n21 | -6.16 | 9.33 | -6.52 | 1.33 | 1.38 | -3.35 | 12.2 | 8.42 | 4.23 | 10.3 | -10.1
CCN(CC)C(=O)CCNc1cncc(-n2nc(C)cc2C)n1 | -5.54 | 5.41 | 3.1 | -3.77 | -7.92 | 4.71 | 13.1 | 6.24 | 2.15 | 3.7 | -6.4
c1ccc(OC[C@]23COC[C@H]2CN(c2ncccn2)C3)nc1 | 0.189 | 8 | 1.07 | 5.7 | 6.37 | -59.3 | 12.7 | -4.34 | 3.12 | 17.5 | -8.1
O=C(CCc1nc2cccnc2[nH]1)Nc1cccnc1 | -3.23 | 22.7 | -1.32 | 1.96 | 3.14 | -2.29 | 14.1 | -1.85 | 2.12 | 20.5 | -7.05
O=C(c1csc(-c2cccs2)n1)N1CCCC1Cn1cccn1 (stereo not given) | -3.61 | 10.5 | -6.24 | 3.2 | -3.83 | 1.08 | -4.99 | -2.06 | 3.45 | 6.17 | 0.105
CCN(Cc1nc(C(C)C)no1)Cc1cccs1 | -3.02 | 7.79 | -1.84 | 6.48 | 5.8 | 1.38 | 12 | 6.22 | 1.07 | -1.24 | -5.13
Cc1noc(CN2Cc3ccccc3CC2c2nnc(C)o2)n1 (stereo not given) | -3.16 | 5.2 | 6.26 | 12.5 | 3.23 | 1.9 | 5.58 | 8.44 | 2.86 | 7.06 | 3.28
COc1cc(C(=O)N(Cc2ccco2)C2CC2)cc2c1OCCO2 | -0.29 | -2.63 | 8.94 | 6.17 | -1.46 | -5.92 | 6.81 | 6.99 | 2.13 | 2.6 | 0.909
CC(C(=O)NCc1ccnc(Oc2ccc(F)cc2)c1)n1cncn1 (stereo not given) | -3.42 | -54 | -1.15 | 7.66 | 3.86 | 4.29 | 9.31 | 0.85 | 4.76 | 14.6 | -1.39
CCn1ccnc1CN1CCN(Cc2ccccn2)CC1C (stereo not given) | 1.15 | 5.41 | -1.29 | 3.52 | -3.91 | 5.42 | 9.04 | 12.7 | 8.91 | 13.4 | 14
Cc1cccc(C(=O)N2C[C@@H]3CCN(c4cccnc4)C[C@@H]3C2)c1 | -6.42 | 2.67 | 9.98 | -2.65 | -1.38 | 0.233 | 1.67 | 16.4 | 1.06 | -3.85 | -3.21
CCC1=N[C@@]2(CC[C@@H]3CN(CC4CC4)C[C@@H]32)C(=O)N1C | -4.94 | 10.8 | 1.5 | 0.724 | -1.86 | 0.319 | 19.2 | -28.1 | 0 | 15.4 | -3.77
CCn1c(Cn2cncn2)nnc1C1CCN(Cc2ccncc2)CC1 | -5.1 | 5.41 | -3.24 | 1.13 | -0.489 | 2.73 | 4.72 | -4.54 | 9.68 | 21 | -2.94
CC(C(=O)N1CCN(c2ccccc2Cl)CC1)n1cncn1 (stereo not given) | -2.18 | 11.4 | 2.71 | 2.76 | 1.33 | -1.07 | 15.3 | 5.34 | 0 | 10.1 | -25.6
CCOC(=O)c1sc2ccsc2c1CN | -2.04 | -5.41 | -6.96 | -0.173 | -5.29 | 3.88 | -7.36 | 20.9 | 0 | -1.22 | 5.83
